This is part of a sample that, as a whole, favours compounds with a hit. Of some 83,000 tested, about 20% had one in any assay.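 Testing used 96-well plates and a 48-hour single-concentration exposure. Example: -40 means 40% of the starting cells died.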 Active and inactive are the calls of the source. Rule for the calls: active = growth percent below 10; inactive = the rest.

The assay has as its system CAKI-1 renal. The assay is described as follows: NCI-60 one-dose screen, 48 h (100 = growth as untreated, 0 = no growth, -100 = all killed). Conditions: 10 µM unless noted.
In the case of `CC(=O)OC[C@]12CC[C@@H]([C@@H](C)c3nnc(-c4ccncc4)o3)[C@@H]1[C@H]1CC[C@@H]3[C@@]4(C)CC[C@H](OC(C)=O)C(C)(C)[C@@H]4CC[C@@]3(C)[C@]1(C)CC2`, the growth is 64.4% (inactive).

Take `CCN(CC)c1ccc(/C=N/NC(=O)Cc2ccc(Nc3ccnc(C(F)(F)F)c3)cc2)c(O)c1`: the growth is -20.8% (active).

As to `Cc1cc2c(cc1C)N(C(=O)CCl)CC(=O)N2`, the growth was 103% (inactive).

Turning to `C#CC#CC#CC#CC#CC#CC#CC#CC[C@@H]1OC[C@@H](COC(=O)O[C@@H](C(=O)O[C@H]2C[C@@]3(O)[C@@H](OC(=O)c4ccccc4)[C@@H]4[C@]5(OC(C)=O)CO[C@@H]5C[C@H](O)[C@@]4(C)C(=O)[C@H](OC(C)=O)C(=C2C)C3(C)C)[C@@H](NC(=O)c2ccccc2)c2ccccc2)O1`, the growth was 81.3% (inactive).

As to `CCN1C(=O)N(CC)C2C1NN=c1s/c(=C\c3cnc(C)n3C)c(=O)n12` (stereo not given), the growth was 26% (inactive).

On to `C/C=C(\C)C(=O)N[C@H]1C(O)C[C@]2(C)C3CC[C@@]4(C)C(CC[C@@H]4C(C)N(C)C)C3CCC2C1O` (stereo not given in full), for which the growth is 80.3% (inactive).

In the case of `C#Cc1cccc(Nc2nc(C)nc3cc(NC(=O)CCl)ccc23)c1`, the growth is -91% (active).

Turning to `CSc1nn2c(-c3ccc4ccccc4c3)ccnc2c1C#N`, the growth was 22.4% (inactive).

On to `CCN(CC)CCCOc1ccc2ncnc(Nc3ccc(Oc4cccc(C(F)(F)F)c4)c(Cl)c3)c2c1`, for which the growth was -24.4% (active).

Consider `O=C1/C(=C\c2ccccn2)c2ccccc2N1c1c(Cl)cccc1Cl`, for which the growth was -1.37% (active).

In the case of `CCOC(=O)c1c(C)c2c(n1Cc1ccccc1)CSCC2=O`, the growth is -30.5% [100 µM] (active).

Regarding `O=C(CN1CCN(c2cc3c(cc2F)c(=O)c(C(=O)O)cn3C2CC2)CC1)N/N=C/c1ccco1`, the growth is 99.7% (inactive).

Take `Clc1ccc(-c2cc(-c3ccccc3)nc(NCCNc3ccnc4cc(Cl)ccc34)n2)cc1`: the growth was 5.52% (active).

With `N#C/C(=C\C=C\c1ccc(-c2cc(Cl)ccc2Cl)o1)c1nc2ccccc2s1`, the growth was 75.1% (inactive).

For `COc1cc(OC)c(C(=O)C(CN(C)C)CN(C)C)cc1OC`, the growth is 20.3% (inactive).

Consider `CCn1cc(CNc2ccc(C(=O)Nc3cc4cc(OC)c(OC)cc4c(C)n3)cc2)cn1`, for which the growth is 69% (inactive).

As to `N#Cc1c(-c2ccccc2)nc(SCc2nnc(-c3ccc(Cl)cc3)o2)[nH]c1=O`, the growth was 93.6% (inactive).

As to `O=P(O)(O)OCC1OC(n2cnc3c(NCc4ccco4)ncnc32)C(O)C1O` (stereo not given), the growth is -42.3% (active).

With `CCN(CC)CCCN1C(=O)c2c(c(C)c3c(oc4ccc(O)cc43)c2C)C1=O`, the growth is 82.4% (inactive).

On to `O=[N+]([O-])c1ccc(-c2cn3nc(-c4c[nH]c5ccccc45)sc3n2)cc1`, for which the growth was 91% (inactive).

Turning to `Cc1nc2ccccc2c(/C=C/c2ccccc2)c1C(=O)/C=C/c1ccccc1`, the growth was 34.7% (inactive).

`O=C1Nc2c(C(=O)O)cccc2/C1=N/c1n[nH]c(=S)s1`: the growth is 52% (inactive).

For `CC(=O)Oc1ccc(OC(C)=O)c2ccccc12`, the growth was 100% (inactive).

`COC(=O)/C=C1/SC(=Nc2ccc([N+](=O)[O-])cc2)N(CCc2c[nH]c3ccc(O)cc23)C1=O`: the growth was 71.4% (inactive).

As to `[2H]C([2H])([2H])Oc1ccc(F)cc1/C=C/C(=O)/C=C(/C=C/c1cc(F)ccc1OC([2H])([2H])[2H])OB(F)F`, the growth is 74.1% (inactive).

As for `Nc1c(C(=O)Nc2cccc(Cl)c2)sc2nc3c(cc12)CCCC3`, the growth was 91.3% (inactive).

Consider `NS(=O)(=O)c1ccc(C(=O)NN2C(=O)c3c(Br)c(Br)c(Br)c(Br)c3C2=O)cc1`, for which the growth is 88% (inactive).

Regarding `Cc1c(Cl)cccc1C(=O)Nc1nc2c(s1)CN(C(=O)c1ccc(C(F)(F)F)cc1)CC2`, the growth is 22.7% (inactive).

On to `CCCCCN(CCCCC)CC(O)c1cc(C)c2ccc3cc(C(C)C)ccc3c2c1` (stereo not given), for which the growth is 57.7% (inactive).

As for `CCC1S/C(=N\N=C(\C)c2cc3cc(Cl)ccc3o2)N(c2ccccc2)C1=O` (stereo not given), the growth was 60.1% (inactive).

On to `CN1C(=O)/C(=C/c2ccc(C(=O)Nc3ncc(Cc4cccc(Cl)c4)s3)cc2)SC1=S`, for which the growth is 26.3% (inactive).

`O=C(NCc1cccc(CNC(=O)Nc2nc3ccccc3[nH]2)c1)Nc1nc2ccccc2[nH]1`: the growth is 31.6% (inactive).

As to `COc1ccc(Cn2cc3c(c2-c2ccccc2)CCc2cnoc2-3)cc1`, the growth was 34% (inactive).

Turning to `Cc1ccc(CNc2c3ccccc3nc3ccccc23)cc1`, the growth is 18.6% (inactive).

For `FC(F)(F)c1ccc(Cn2cc(CSc3nc4ccccc4s3)nn2)cc1`, the growth is 84.3% (inactive).

Consider `COc1cc(OC)c2sc(-c3ccc(-n4cncc4-c4cc(OC)c(OC)c(OC)c4)cc3)nc2c1`, for which the growth is 24.3% (inactive).

For the compound `C#CCn1cnc2cnc(Nc3cccc(NC(=O)C=C)c3)nc21`, the growth was 83.4% [6.25 µM] (inactive).

As for `CC(=O)/C(=C/c1ccc([N+](=O)[O-])cc1)C(=O)c1ccccc1`, the growth is 96.3% (inactive).

As to `CCOC(=O)/C=C1\S/C(=N\Nc2cc(=O)[nH]c3ccccc23)N(c2ccccc2)C1=O`, the growth was 92.8% (inactive).

Consider `Cc1ccc(/C=C/C(=O)c2ccc(-n3cc(CN4CCN(c5cc6c(cc5F)c(=O)c(C(=O)O)cn6C5CC5)CC4)nn3)cc2)cc1`, for which the growth was 69.8% (inactive).

For the origin of these results see PubChem BioAssay (NCI).
